Assay outcomes deposited in PubChem BioAssay by National Center for Advancing Translational Sciences (NCATS).
The entries come from a sample that favours hits as a whole.
12-LOX inh: inhibitors of human 12S-lipoxygenase ALOX12; P18054; purified 12hLO, xylenol orange hydroperoxide absorbance; Potency, µM (titrated, usually from 108 µM), for inactives: at the highest dose activity change, negative = inhibition, actives largely listed as inhibitors; hit rate 1.1% among 580,000; note: potency is the fitted concentration of half-maximal effect
Target sequence (P18054 whole entry, looked up): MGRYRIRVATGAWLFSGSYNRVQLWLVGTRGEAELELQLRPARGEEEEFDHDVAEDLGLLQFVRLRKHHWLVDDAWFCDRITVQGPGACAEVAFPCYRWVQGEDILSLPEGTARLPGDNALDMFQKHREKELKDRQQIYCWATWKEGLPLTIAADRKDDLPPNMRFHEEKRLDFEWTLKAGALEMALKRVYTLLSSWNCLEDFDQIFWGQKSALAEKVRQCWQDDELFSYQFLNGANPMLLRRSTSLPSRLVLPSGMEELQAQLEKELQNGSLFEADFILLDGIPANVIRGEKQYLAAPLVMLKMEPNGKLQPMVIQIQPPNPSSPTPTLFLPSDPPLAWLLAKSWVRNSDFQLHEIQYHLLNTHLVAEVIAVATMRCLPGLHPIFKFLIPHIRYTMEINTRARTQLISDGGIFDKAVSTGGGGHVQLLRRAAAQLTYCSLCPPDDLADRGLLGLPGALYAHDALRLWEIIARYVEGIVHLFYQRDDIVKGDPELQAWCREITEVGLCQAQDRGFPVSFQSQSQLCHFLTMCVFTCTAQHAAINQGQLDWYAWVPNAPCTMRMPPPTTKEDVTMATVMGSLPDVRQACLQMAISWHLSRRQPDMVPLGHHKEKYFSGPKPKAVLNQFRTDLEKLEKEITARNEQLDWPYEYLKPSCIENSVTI
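Purified human 12hLO at 150 nM in 25 mM Hepes, 0.01% Triton X-100, pH 7.0, preincubated 15 min at room temperature with compound. Reaction started with 40 uM arachidonic acid, 30 min at room temperature. Hydroperoxide measured by Fe-xylenol orange, 573/405 nm absorbance ratio.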
TDP1 cell CPT: DT40-hTDP1 cell growth loss with CPT; chicken DT40 Tdp1-/-;hTDP1 cells + 20 nM CPT, ATP luminescence, 48 h; Potency, µM (highest dose often 46.2 µM), without a hit: at the highest dose activity change, negative = growth inhibition, usual class: inhibitors; hit rate 12% among 420,000; note: potency is the fitted concentration of half-maximal effect; nearly all actives have a fitted effect of over 55% in size
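Cell growth measured by CellTiter-Glo luminescence after a minimum 48 h, 37 C compound exposure with 20 nM CPT in Tdp1-knockout DT40 cells stably expressing hTDP1, seeded 400/well; qHTS titration format.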
IL-1B inflam inh: blocks inflammasome-driven IL-1 beta release; hit rate 4.7% among 360,000; THP-1 LPS/ATP IL-1B secretion, AlphaLISA, 16 h; stronger effect = lower value; AID 743279; activity change, % at 57.5 µM; in the data active = activity change below about -50%; inconclusive = mostly about -30% to -49%
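THP-1 cells pretreated 1 hr with compounds (up to 57.5 uM final), then stimulated with LPS (250 ng/mL final) plus ATP (1.25 mM final); secreted IL-1B measured by AlphaLISA after 16 hr, decreased signal indicating inhibition.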
HT1080 IDH1KD tx: kills HT-1080 cells with IDH1 knockdown | AID 686971 | Potency, µM (highest dose often 46.1 µM), for the others: at the top dose activity, negative = toxicity, actives largely listed as cytotoxic | hit rate 2% among 360,000 | HT-1080 IDH1 knockdown viability, ATP luminescence, 48 h;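 note: potency is the fitted concentration of half-maximal effect; 0% = DMSO wells and -100% = cell-free medium wells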
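Viability of IDH1-knockdown HT-1080 fibrosarcoma cells was assessed by CellTiter-Glo after 48 h at 37 °C with titrated compound; concentration-effect curves were classified by fit quality and response size.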
HT1080-NT tox: kills 2HG-producing HT-1080-NT fibrosarcoma cells; Potency, µM (highest dose often 46.1 µM), for the others: top-dose activity, negative = less viability, usual class: cytotoxic; hit rate 1.6% among 360,000; HT-1080-NT fibrosarcoma viability, CellTiter-Glo ATP luminescence, 48 h;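 note: NT is the 2HG producing partner of a matched IDH1 knockdown line; potency is the fitted concentration of half-maximal effect; 0% = DMSO-treated cells and -100% = media-only wells without cells; nearly all actives have a fitted effect of over 55% in size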
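HT-1080-NT fibrosarcoma cells (2HG-overproducing), 750 cells/well in RPMI with 5% FBS, dosed after 2 h and incubated 48 h at 37C. CellTiter-Glo luminescence normalized to DMSO and no-cell wells; concentration-response curves fitted and classed.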
TDP1 cell noCPT: qHTS for Inhibitors of human tyrosyl-DNA phosphodiesterase 1 (TDP1): qHTS in cells in absence of CPT. hit rate 15% among 420,000. Potency, µM (highest dose often 46.2 µM), inactives show at the top dose activity change, negative = growth inhibition, hits mostly inhibitors. DT40 Tdp1-/- hTDP1 cells, no CPT, ATP luminescence, 48 h; note: potency is the fitted concentration of half-maximal effect; nearly all actives have a fitted effect of over 55% in size
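Seeded 400 DT40-hTDP1 cells/well (vehicle DMSO, no 20 nM CPT); pinned compounds; ≥48 hr at 37 °C; CellTiter-Glo luminescence as viability measure.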
* hit, by the source's call; ? = inconclusive; nt = no result given; [ ] = another dose, or the depositor's remark. Unless noted, calls come from the whole dose curve; as a rule, active = well fitted curve in the direction sought with a large enough effect; inconclusive = small, poorly fitted or top-dose-only effect, or another doubt; inactive = no such curve, though single readings can be large; an effect the other way counts as inactive or inconclusive. Unless noted, % is set by controls: 0 for no effect and ±100 for the full control effect.

SMILES	12-LOX inh	TDP1 cell CPT	IL-1B inflam inh	HT1080 IDH1KD tx	HT1080-NT tox	TDP1 cell noCPT
O=C(COC(=O)c1ccccc1SCC(=O)N1CCCC1)Nc1ccc(OC(F)F)cc1	-3%	-16%	0	5%	-4%	?
Cc1cc(C)c(C)c(S(=O)(=O)ON2C(=O)c3ccccc3C2=O)c1C	-26%	2.6µM*	-119*	7.3µM*	?	2.3µM*
Cc1cc(NCc2cccs2)ccc1NC(=O)c1ccco1	-28%	nt	nt	nt	nt	nt
Cc1ccc(SCCC(=O)OC(C(=O)NC(N)=O)C(C)C)cc1 (stereo not given)	341%	16µM*	23	11%	0%	16µM*
CC(C)C(NC(=O)CNC(=O)OC(C)(C)C)C(=O)NCc1ccc(Cl)cc1 (stereo not given)	-1%	14%	-11	6%	-9%	10%
O=C(NCCc1ccccn1)C1CC12CCN(C(=O)c1cccc(C(F)(F)F)c1)CC2 (stereo not given)	32%	-4%[9.04 µM]	nt	nt	nt	-19%
COc1ccc(CNC(=O)CCNS(=O)(=O)c2cc(Br)cnc2N)cc1	nt	21µM*	29	1%	28%	13µM*
COc1ccc(/C=N/NC(=O)Nc2cccc3nsnc23)cc1OC	-16%	9.2µM*	-15	23%	8%	9.2µM*
COc1ccc(F)c(CN2CCC3(CCC(CNC(=O)c4cc(C)nn4C)O3)CC2)c1 (stereo not given)	-3%	?	nt	nt	nt	15µM*
CCOC(=O)C1CCCN(C(=O)Cn2ncc3c([nH]c4ccccc43)c2=O)C1 (stereo not given)	?	?	-84*	6%	9%	?
Cc1ccc(N2C(=O)[C@@H]3[C@H](C2=O)[C@H]2C=CC=NN2[C@@H]3C(=O)Nc2ccc(Cl)cc2)cc1	10µM*	-10%	24	-3%	0%	-10%
Cc1c(C)c2ccc(OCC(=O)OC(C)(C)C)c(C)c2oc1=O	26%	nt	nt	nt	nt	nt
Cc1ccc(N2CC(C(=O)Nc3nnc(C4CC4)s3)CC2=O)cc1F (stereo not given)	-6%	nt	nt	nt	nt	nt
COc1ccc(/C=C/C(=O)c2ccc(O)c(CCCl)c2)cc1C	32µM*	nt	nt	nt	nt	nt
NC(c1ccccc1)c1csc(NC(=O)NCC2CCCCC2)n1 (stereo not given)	-17%	-84%	-19	?	?	-76%
COc1ccc(C(=O)Nc2nnc(SCc3cc(=O)c4cc(C)cc(C)c4[nH]3)s2)cc1	2%	-18%	nt	nt	nt	-20%
CN1C/C(=C/c2ccncc2)C(=O)/C(=C/c2ccncc2)C1	13%	?	3	-4%	-6%	-29%
CCONC(=O)c1ccc(N(C)C)cc1	2%	nt	nt	nt	nt	nt
Cc1ccc(-c2cc(N3CCCN(C(=O)CCc4ccccc4)CC3)n[nH]2)cc1C	5%	nt	nt	nt	nt	nt
Cc1ccc(C(=O)CSc2nnc(COc3cccc4cccnc34)o2)cc1	3%	10µM*	?	?	?	23µM*
O=C(NCc1ccc(F)c(F)c1)c1cccc2c(-c3cccnc3)coc12	8%	?	-63*	?	-23%	?
COc1cc(-c2cc(NC=O)c3ncc(-c4cccc(C(F)(F)F)c4)n3c2)cc(OC)c1OC	-1%	8.2µM*	-28	-10%	-14%	10µM*
CCc1nc2ccc(C(=O)NCc3ccc4c(c3)OCO4)cn2c1N(C)Cc1ccc(OC)cc1	15%	18µM*	-10	-17%	-30%	23µM*
CCOCCCNC(=O)C1CCOCC1	11%	nt	nt	nt	nt	nt
